Holding throughout (settings): concentration: 1 μM, replicates: in singlicate; n = 1
The subject of test [1] is RPS6KA4(Kin.Dom.1-N-terminal).
The test system of test [2] is RPS6KA4(Kin.Dom.2-C-terminal).
In test [3] the test system is RPS6KA5(Kin.Dom.1-N-terminal).
Test [4] relates to RPS6KA5(Kin.Dom.2-C-terminal).
Test [5] deals with T1, RSK1(Kin.Dom.1-N-terminal).
T1 construct: gene RPS6KA1

In test [6] the test system is T2, RSK1(Kin.Dom.2-C-terminal).
T2 construct: gene RPS6KA1

The subject of test [7] is T3, RSK2(Kin.Dom.1-N-terminal).
T3 construct: gene RPS6KA3

Test [8] concerns T4, RSK2(Kin.Dom.2-C-terminal).
T4 construct: gene RPS6KA3

The test system of test [9] is T5, RSK3(Kin.Dom.1-N-terminal).
T5 construct: gene RPS6KA2

Test [10] has as its system T6, RSK3(Kin.Dom.2-C-terminal).
T6 construct: gene RPS6KA2

In test [11] the test system is T7, RSK4(Kin.Dom.1-N-terminal).
T7 construct: gene RPS6KA6

Test [12] relates to T8, RSK4(Kin.Dom.2-C-terminal).
T8 construct: gene RPS6KA6

Test [13] concerns S6K1.
In test [14] the test system is SBK1.
Test [15] has as its system SGK2.
For test [16], the system named is SGK3.
The test system of test [17] is SGK.
The subject of test [18] is SIK2.
The subject of test [19] is SIK.
Test [20] has as its system SLK.
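Note: KINOMEscan kinase panel screen.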

For the molecule `CSc1cccc2c(-c3ccncn3)c(-c3ccc(F)cc3)nn12` [GW514786], the “%Inh” value is listed as 28% in test [1]; 0% in test [2]; 3% in test [3]; 7% in test [4]; 5% in [5]; 38% in test [6]. Moreover, the “%Inh” value worked out at 0% in test [7]; 11% in [8]; 11% in test [9]; 0% in [10]; 0% in [11]; 90% in [12]. Besides, the “%Inh” value is given as 0% in test [13]; 2% in test [14]; 15% in [15]; 0% in test [16]; 1% in test [17]; 2% in test [18]. Moreover, the “%Inh” value was 2% in test [19] and 22% in [20].
In the case of `O=C(Nc1cccc(Oc2ccc3nc(NC(=O)C4CC4)cn3n2)c1)c1ccccc1C(F)(F)F`, the “%Inh” value in test [1] amounted to 35%; in test [2] it was 0%; in [3], 0%; in test [4], 17%; in test [5] it was 6%; in test [6], 0%. Also, the “%Inh” value in [7] is 0%; in test [8], 55%; in test [9] it was 6%; in test [10] it was 0%; in [11], 0%; in test [12], 0%. Besides, the “%Inh” value in test [13] was determined as 0%; in [14], 0%; in test [15], 7%; in test [16], 0%; in test [17], 0%; in [18] it was 28%. Moreover, the “%Inh” value in test [19] was 1%; in [20], 32%.
`O=c1[nH]cc(-c2ccc(N3CCOCC3)cc2)c2sc(-c3cn[nH]c3)cc12` [GSK2276055]: the “%Inh” value in test [1] is on record as 2%; in [2] it was 0%; in test [3], 0%; in test [4] it was 28%; in [5], 29%; in [6], 24%. Further, the “%Inh” value is listed as 23% in test [7]; 7% in test [8]; 14% in test [9]; 22% in test [10]; 0% in test [11]; 18% in test [12]. Moreover, the “%Inh” value came out at 0% in test [13]; 0% in test [14]; 0% in [15]; 13% in [16]; 0% in test [17]; 0% in test [18]. The “%Inh” value in [19] and in test [20] was 0% in each case.
Turning to `CN1CCN(CCCNc2nccc(-c3c(-c4ccc(F)cc4)nn4cc(C(F)(F)F)ccc34)n2)CC1` [GW621581], the “%Inh” value in [1] amounted to 10%; in test [2] it was 0%; in [3], 26%; in test [4], 0%; in test [5], 0%; in [6], 44%. Moreover, the “%Inh” value in test [7] is 0%; in test [8], 17%; in [9] it was 10%; in test [10], 0%; in test [11], 0%; in test [12] it was 80%. The “%Inh” value in test [13] is reported as 1%; in test [14], 8%; in [15] it was 0%; in test [16], 0%; in [17] it was 12%; in [18] it was 70%. In addition, the “%Inh” value is on record as 0% in test [19] and 42% in test [20].
With `COc1cc(Nc2nccc(N3CCC(NC(=O)Nc4cccc(C(C)=O)c4)C3)n2)cc(OC)c1OC` (centres unmarked) [GSK1379753], the “%Inh” value in test [1] was found to be 7%; in test [2], 0%; in test [3] it was 9%; in test [4] it was 6%; in test [5] it was 15%; in test [6] it was 5%. Further, the “%Inh” value worked out at 10% in test [7]; 67% in test [8]; 17% in test [9]; 0% in test [10]; 15% in test [11]; 12% in [12]. Moreover, the “%Inh” value in test [13] turned out to be 19%; in test [14] it was 11%; in test [15], 5%; in test [16], 0%; in test [17] it was 0%; in test [18], 0%. The “%Inh” value in [19] came out at 0%; in [20] it was 30%.
Consider `Cl.Cl.NCC(NC(=O)c1cc(-c2ccccc2)c(-c2ccnc3[nH]ccc23)s1)c1ccccc1` (centres unmarked) [GSK1321561], for which the “%Inh” value in test [1] is recorded as 24%; in test [2], 0%; in [3], 4%; in test [4], 0%; in [5] it was 0%; in test [6], 62%. For the same molecule, the “%Inh” value came to 14% in [7]; 61% in test [8]; 0% in test [9]; 0% in test [10]; 0% in test [11]; 0% in test [12]. Besides, the “%Inh” value in test [13] was 6%; in test [14] it was 11%; in test [15] it was 27%; in test [16] it was 15%; in test [17] it was 0%; in [18], 0%. Also, the “%Inh” value is listed as 11% in test [19] and 31% in test [20].
`COc1ccc(Nc2nccc(NCCNC(=O)c3cc4ccccc4s3)n2)cc1` [GSK1379896]: the “%Inh” value came out at 0% in [1]; 0% in test [2]; 3% in [3]; 0% in test [4]; 0% in test [5]; 0% in test [6]. In addition, the “%Inh” value in test [7] came to 0%; in test [8] it was 23%; in [9] it was 0%; in [10], 0%; in test [11] it was 0%; in [12], 0%. The “%Inh” value in test [13] is reported as 7%; in [14], 20%; in test [15], 6%; in [16], 0%; in test [17] it was 0%; in [18] it was 0%. The “%Inh” value is reported as 0% in [19] and 18% in test [20].
For `COc1ccc(CNC(=O)NC2CCN(c3ccnc(Nc4ccc(F)cc4)n3)CC2)cc1` [GSK1379788], the “%Inh” value in test [1] came out at 0%; in [2] it was 0%; in test [3], 7%; in [4], 9%; in test [5], 18%; in [6] it was 0%. Moreover, the “%Inh” value in [7] is reported as 0%; in test [8], 5%; in test [9] it was 0%; in test [10], 0%; in [11], 0%; in [12], 12%. Moreover, the “%Inh” value in test [13], in test [14], in [15], in test [16], in test [17] and in [18] was 0% in each case. The “%Inh” value was determined as 0% in [19] and 7% in test [20].
In the case of `CNC(=O)c1ccccc1Nc1nc(Nc2ccc(N3CCOCC3)cc2)ncc1Cl.Cl` [GSK1576028], the “%Inh” value in [1] is given as 99.7%; in [2] it was 0%; in test [3] it was 90%; in test [4] it was 44%; in test [5], 100%; in test [6], 54%. Further, the “%Inh” value was determined as 100% in test [7]; 0% in test [8]; 99.3% in test [9]; 25% in test [10]; 99.3% in test [11]; 38% in [12]. Also, the “%Inh” value in test [13] was 97%; in test [14] it was 90.5%; in test [15], 50%; in [16], 87%; in test [17], 97.1%; in test [18], 92.4%. The “%Inh” value in test [19] worked out at 99%; in test [20], 99.5%.
For the molecule `CCc1ccc(-c2ccc3c(c2)-c2c(cnn2C)S(=O)(=O)N3C)cc1`, the “%Inh” value came to 5% in test [1]; 0% in test [2]; 7% in test [3]; 0% in [4]; 10% in test [5]; 0% in test [6]. For the same molecule, the “%Inh” value came to 0% in [7]; 29% in [8]; 17% in test [9]; 13% in test [10]; 0% in test [11]; 0% in [12]. Besides, the “%Inh” value in [13] was determined as 4%; in [14], 0%; in test [15] it was 0%; in [16] it was 0%; in test [17] it was 0%; in [18], 4%. Moreover, the “%Inh” value in test [19] was 6%; in test [20], 0%.

Source of the values: paper PMC5540273 (PLoS ONE, 2017).
